PubChem BioAssay AID1159580 (chemical genetic matrix, 2015)
Values joined by “and” are separate entries in the source; they are usually repeats but may differ in a detail not shown here. Identical values can stand only once. The campaign covered roughly 5,500 compounds. About 2,000 (36%) were called active. Inconclusive results (about 18%) are left out. No stated cut-off is given here; in the data, active means normalized growth mostly below about 0.91 (no sharp cut-off); inconclusive means no clear call, values can overlap the other calls; inactive means mostly above about 0.92. Some of the results follow.

Experiment: chemical genetic growth profiling, strain panel (AID 1159580);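 further: tested at 20 µM; growth read once vehicle control cultures reached saturation at 30 °C; 1 = growth at the plate median or of vehicle wells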
Details: S. cerevisiae deletion strains, growth OD

Measured: normalized growth

COc1ccc(-c2cc(=O)c3c(O)cc(O[C@@H]4O[C@H](CO[C@H]5O[C@H](C)[C@@H](O)[C@H](O)[C@@H]5O)[C@@H](O)[C@H](O)[C@H]4O)cc3o2)cc1O
inactive: locus YAL021C, strain ccr4, stronger effect = lower value 1.01 | locus YAL026C, strain drs2, stronger effect = lower value 1.05 | locus YAL030W, strain snc1, stronger effect = lower value 1.02 | locus YBL061C, strain skt5, stronger effect = lower value 1.02 | locus YBR009C, strain hhf1, stronger effect = lower value 1.01 | locus YBR021W, strain FUR4, stronger effect = lower value 1.03 | locus YBR023C, strain chs3, stronger effect = lower value 1.01 | locus YBR171W, strain sec66, stronger effect = lower value 1.02 | locus YBR229C, strain ROT2, stronger effect = lower value 0.994 | locus YBR231C, strain swc5, stronger effect = lower value 1.02 | locus YBR279W, strain paf1, stronger effect = lower value 1.01 | locus YCL011C, strain gbp2, stronger effect = lower value 1.01 | locus YCL016C, strain dcc1, stronger effect = lower value 1.02 | locus YCL029C, strain bik1, stronger effect = lower value 0.986 | locus YCL061C, strain MRC1, stronger effect = lower value 1.01 | locus YCL069W, strain vba3, stronger effect = lower value 1.03 | locus YCR088W, strain abp1, stronger effect = lower value 1.01 | locus YDL005C, strain med2, stronger effect = lower value 1.02 | locus YDL035C, strain GPR1, stronger effect = lower value 0.983 | locus YDL040C, strain nat1, stronger effect = lower value 1 | locus YDL074C, strain BRE1, stronger effect = lower value 1.02 | locus YDL101C, strain DUN1, stronger effect = lower value 0.995 | locus YDL185W, strain tfp1, stronger effect = lower value 0.969 | locus YDL192W, strain arf1, stronger effect = lower value 0.985 | locus YDR001C, strain nth1, stronger effect = lower value 1.01 | locus YDR069C, strain doa4, stronger effect = lower value 1.02 | locus YDR101C, strain arx1, stronger effect = lower value 1 | locus YDR137W, strain rgp1, stronger effect = lower value 1.03 | locus YDR150W, strain NUM1, stronger effect = lower value 0.99 | locus YDR159W, strain sac3, stronger effect = lower value 1.02 | locus YDR162C, strain NBP2, stronger effect = lower value 0.972 | locus YDR195W, strain ref2 1.04 | locus YDR297W, strain sur2, stronger effect = lower value 1.01 | locus YDR318W, strain mcm21, stronger effect = lower value 1 | locus YDR334W, strain swr1, stronger effect = lower value 1.02 | locus YDR335W, strain msn5, stronger effect = lower value 1.01 | locus YDR388W, stronger effect = lower value 0.991 | locus YDR392W, strain spt3, stronger effect = lower value 0.987 | locus YDR502C, strain sam2, stronger effect = lower value 0.993 | locus YEL003W, strain gim4, stronger effect = lower value 1.02 | locus YEL037C, strain rad23, stronger effect = lower value 1.01 | locus YEL061C, strain CIN8 (second series), stronger effect = lower value 1.03 | locus YEL061C, strain CIN8, stronger effect = lower value 0.997 | locus YER015W, strain faa2, stronger effect = lower value 1.01 | locus YER016W, strain bim1, stronger effect = lower value 1.02 | locus YER110C, stronger effect = lower value 0.979 | locus YER111C, strain swi4, stronger effect = lower value 1 | locus YER155C, strain BEM2 (second series), stronger effect = lower value 1 | locus YER155C, strain BEM2, stronger effect = lower value 0.995 | locus YER167W, strain BCK2, stronger effect = lower value 0.981 | locus YFR010W, strain ubp6, stronger effect = lower value 1.02 | locus YGL078C, strain dbp3, stronger effect = lower value 1 | locus YGL086W, strain mad1, stronger effect = lower value 1.01 | locus YGL167C, strain pmr1, stronger effect = lower value 1.01 | locus YGL173C, strain kem1, stronger effect = lower value 1.04 | locus YGL227W, strain vid30, stronger effect = lower value 1.01 | locus YGL240W, strain doc1, stronger effect = lower value 1.04 | locus YGL248W, strain PDE1, stronger effect = lower value 0.999 | locus YGL253W, strain hxk2, stronger effect = lower value 1 | locus YGR078C, strain PAC10, stronger effect = lower value 1.01 | locus YGR135W, strain pre9, stronger effect = lower value 0.956 | locus YGR252W, strain gcn5, stronger effect = lower value 1.04 | locus YHR013C, strain ard1, stronger effect = lower value 1.02 | locus YHR027C, strain rpn1, stronger effect = lower value 1.02 | locus YHR030C, strain SLT2, stronger effect = lower value 0.985 and 1 | locus YHR079C, strain IRE1 (second series), stronger effect = lower value 0.991 | locus YHR079C, strain IRE1, stronger effect = lower value 0.996 | locus YHR094C, strain hxt1, stronger effect = lower value 0.977 | locus YHR129C, strain ARP1, stronger effect = lower value 0.988 | locus YHR142W, strain chs7, stronger effect = lower value 0.978 | locus YHR200W, strain rpn10, stronger effect = lower value 0.989 | locus YIL066C, strain RNR3, stronger effect = lower value 0.994 | locus YIL073C, strain SPO22, stronger effect = lower value 0.963 | locus YIL125W, strain kgd1, stronger effect = lower value 1.01 | locus YIR030C, strain dcg1, stronger effect = lower value 0.985 | locus YJL092W, strain hpr5, stronger effect = lower value 1.02 | locus YJL095W, strain BCK1 (second series), stronger effect = lower value 1.01 | locus YJL095W, strain BCK1, stronger effect = lower value 1.01 and 0.997 | locus YJL115W, strain asf1, stronger effect = lower value 1.03 | locus YJL129C, strain trk1, stronger effect = lower value 1.03 | locus YJL134W, strain LCB3, stronger effect = lower value 0.988 | locus YJL154C, strain vps35, stronger effect = lower value 1.02 | locus YJL164C, strain tpk1, stronger effect = lower value 1.02 | locus YJL166W, strain qcr8, stronger effect = lower value 1.02 | locus YJL168C, strain set2, stronger effect = lower value 1 | locus YJL187C, strain SWE1 (second series), stronger effect = lower value 1 | locus YJL187C, strain SWE1, stronger effect = lower value 1.01 | locus YJR043C, strain POL32, stronger effect = lower value 1.02 | locus YJR066W, strain TOR1, stronger effect = lower value 0.981
